# According to PubChem BioAssay:
# Active and inactive are the calls of the source.
# Legend:
# [1] = small molecules captured by biotinylated probe aFSTL3 – biochemical, small-molecule microarray, fluorescence 635/667, stem cell growth factor project, primary screen (AID 1064); conditions: higher = more signal;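 also: measures binding of the biotinylated anti-FSTL3 antibody to printed compounds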
# [2] = binders from COS7 lysate, DM2A8 probe, primary screen, torsin A project, cell lysate, small-molecule microarray, fluorescence 635/667 (AID 1065); conditions: higher = more signal, COS7 lysate expressing mutant human TOR1A
# [3] = small molecules captured by biotinylated probe aFGF2 – biochemical, small-molecule microarray, fluorescence 635/667, stem cell growth factor project, primary screen (AID 1067); conditions: higher = more signal;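 also: measures binding of biotinylated aFGF2 protein to printed compounds on slides; z-score merges feature fluorescence and signal-to-noise across triplicate slides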
# [4] = small molecules captured by biotinylated probe aFGF10 – biochemical, small-molecule microarray, fluorescence 635/667, stem cell growth factor project, primary screen (AID 1071); conditions: higher = more signal;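 also: score merges 667 nm spot intensity and signal to noise from triplicate slides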
# [5] = molecular target: Neurogenic locus notch homolog protein 2 (Homo sapiens) (UniProt Q04721); test: small molecules binding Notch2 protein – biochemical, small-molecule microarray, 635 nm fluorescence, stem cell growth factors, primary screen (AID 1073); conditions: higher = more signal
# Chain of Neurogenic locus notch homolog protein 2 (Homo sapiens) (Q04721 whole entry, looked up, canonical isoform): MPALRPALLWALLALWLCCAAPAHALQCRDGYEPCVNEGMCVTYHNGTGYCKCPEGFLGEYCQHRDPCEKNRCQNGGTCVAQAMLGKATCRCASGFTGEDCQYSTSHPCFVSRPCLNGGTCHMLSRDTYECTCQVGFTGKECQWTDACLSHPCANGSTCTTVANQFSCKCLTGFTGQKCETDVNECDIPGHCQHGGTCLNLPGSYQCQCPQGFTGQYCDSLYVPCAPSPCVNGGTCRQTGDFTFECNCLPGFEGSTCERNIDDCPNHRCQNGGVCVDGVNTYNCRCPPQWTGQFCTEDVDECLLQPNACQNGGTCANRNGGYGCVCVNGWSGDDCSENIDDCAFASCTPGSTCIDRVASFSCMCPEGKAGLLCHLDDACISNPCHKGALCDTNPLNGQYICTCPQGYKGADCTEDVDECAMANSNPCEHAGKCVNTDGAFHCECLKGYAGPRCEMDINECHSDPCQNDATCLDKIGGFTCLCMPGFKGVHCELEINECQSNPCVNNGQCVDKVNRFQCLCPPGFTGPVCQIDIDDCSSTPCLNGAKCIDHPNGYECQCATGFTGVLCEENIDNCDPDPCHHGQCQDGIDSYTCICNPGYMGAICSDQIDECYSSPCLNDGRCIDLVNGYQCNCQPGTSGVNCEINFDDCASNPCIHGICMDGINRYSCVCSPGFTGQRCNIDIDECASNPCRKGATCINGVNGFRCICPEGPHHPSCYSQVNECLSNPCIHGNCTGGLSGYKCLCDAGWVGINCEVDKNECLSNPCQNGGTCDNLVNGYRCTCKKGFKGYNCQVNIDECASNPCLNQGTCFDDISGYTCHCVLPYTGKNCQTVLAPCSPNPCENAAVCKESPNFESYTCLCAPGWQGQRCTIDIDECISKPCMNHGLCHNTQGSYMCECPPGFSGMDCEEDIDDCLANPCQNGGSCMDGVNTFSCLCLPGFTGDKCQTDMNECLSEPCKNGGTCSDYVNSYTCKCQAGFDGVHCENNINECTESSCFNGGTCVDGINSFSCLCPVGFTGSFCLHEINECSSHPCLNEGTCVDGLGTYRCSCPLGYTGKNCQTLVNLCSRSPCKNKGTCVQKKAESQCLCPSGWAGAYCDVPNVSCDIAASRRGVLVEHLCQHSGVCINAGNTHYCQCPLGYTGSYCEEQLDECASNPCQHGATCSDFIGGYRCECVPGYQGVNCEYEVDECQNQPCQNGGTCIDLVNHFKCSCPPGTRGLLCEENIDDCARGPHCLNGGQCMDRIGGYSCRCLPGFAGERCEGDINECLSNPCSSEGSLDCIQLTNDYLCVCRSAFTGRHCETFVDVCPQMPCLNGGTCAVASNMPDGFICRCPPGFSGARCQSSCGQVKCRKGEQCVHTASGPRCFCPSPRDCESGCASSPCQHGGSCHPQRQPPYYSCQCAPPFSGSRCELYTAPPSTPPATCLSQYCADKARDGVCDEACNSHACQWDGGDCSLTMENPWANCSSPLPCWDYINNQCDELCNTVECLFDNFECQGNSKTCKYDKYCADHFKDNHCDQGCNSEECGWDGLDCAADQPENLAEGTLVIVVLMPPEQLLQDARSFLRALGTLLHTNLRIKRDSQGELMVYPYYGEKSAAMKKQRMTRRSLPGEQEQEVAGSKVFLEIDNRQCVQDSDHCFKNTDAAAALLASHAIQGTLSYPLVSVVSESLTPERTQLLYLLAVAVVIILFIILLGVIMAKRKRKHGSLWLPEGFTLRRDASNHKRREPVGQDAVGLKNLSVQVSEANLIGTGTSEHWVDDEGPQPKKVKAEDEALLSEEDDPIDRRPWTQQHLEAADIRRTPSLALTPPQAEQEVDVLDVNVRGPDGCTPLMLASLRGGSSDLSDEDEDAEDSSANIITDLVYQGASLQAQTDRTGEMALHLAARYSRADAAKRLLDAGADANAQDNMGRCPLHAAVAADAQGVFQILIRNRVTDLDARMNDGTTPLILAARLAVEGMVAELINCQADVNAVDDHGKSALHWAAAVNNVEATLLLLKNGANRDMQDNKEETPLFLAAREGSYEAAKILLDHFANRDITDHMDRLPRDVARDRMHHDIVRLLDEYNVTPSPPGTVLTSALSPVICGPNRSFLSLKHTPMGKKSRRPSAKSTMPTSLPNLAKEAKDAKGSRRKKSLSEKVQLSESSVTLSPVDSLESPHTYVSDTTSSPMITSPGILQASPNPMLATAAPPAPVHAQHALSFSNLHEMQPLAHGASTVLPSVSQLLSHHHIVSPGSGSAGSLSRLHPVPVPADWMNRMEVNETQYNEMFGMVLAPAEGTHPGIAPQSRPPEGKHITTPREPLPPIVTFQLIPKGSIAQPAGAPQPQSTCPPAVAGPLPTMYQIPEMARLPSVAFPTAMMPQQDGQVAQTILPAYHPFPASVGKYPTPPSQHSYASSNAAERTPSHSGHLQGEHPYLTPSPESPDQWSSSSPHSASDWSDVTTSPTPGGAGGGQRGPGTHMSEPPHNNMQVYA
# [6] = molecular target: Pro-neuregulin-1, membrane-bound isoform (Homo sapiens) (UniProt Q02297); test: small molecules binding neuregulin-1 protein – biochemical, small-molecule microarray, fluorescence 635/667, psychiatric disease protein project, primary screen (AID 1075); conditions: NRG1 binding, 635 nm fluorescence, higher = more signal;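 also: score combines 667 nm spot fluorescence with signal to noise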
# Chain of Pro-neuregulin-1, membrane-bound isoform (Homo sapiens) (Q02297 whole entry, looked up, the tested form may be a part, canonical isoform): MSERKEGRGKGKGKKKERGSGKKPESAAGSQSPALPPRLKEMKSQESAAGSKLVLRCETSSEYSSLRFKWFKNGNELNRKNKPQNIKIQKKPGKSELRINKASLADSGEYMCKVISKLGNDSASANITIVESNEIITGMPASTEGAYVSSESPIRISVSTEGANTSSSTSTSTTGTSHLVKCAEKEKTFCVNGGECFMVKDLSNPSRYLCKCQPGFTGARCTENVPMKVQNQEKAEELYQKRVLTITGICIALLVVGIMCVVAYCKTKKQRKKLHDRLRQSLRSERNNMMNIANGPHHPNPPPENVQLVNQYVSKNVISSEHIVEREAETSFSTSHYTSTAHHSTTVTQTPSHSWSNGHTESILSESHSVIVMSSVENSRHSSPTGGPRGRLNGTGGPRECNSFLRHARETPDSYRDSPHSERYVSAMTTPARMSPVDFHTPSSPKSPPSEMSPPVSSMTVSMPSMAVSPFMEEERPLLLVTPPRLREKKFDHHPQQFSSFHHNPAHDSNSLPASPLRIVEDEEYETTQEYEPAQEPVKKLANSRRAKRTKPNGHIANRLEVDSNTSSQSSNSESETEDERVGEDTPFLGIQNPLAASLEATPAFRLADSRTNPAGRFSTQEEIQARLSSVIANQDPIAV
# [7] = system: Neuregulin-1 EGF-like domain; test: small molecules binding NRG1 EGF domain – biochemical, small-molecule microarray, 635 nm fluorescence, primary screen (AID 1081); conditions: higher = more signal;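 also: binding of the protein to compounds printed on small-molecule microarray slides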
# [8] = FRG1 expression reporter modulators in myotubes – cell-based, C2C12 myotubes, firefly/Renilla luciferase, luminescence, FRG1 inhibition for FSHD, primary screen (AID 1084); conditions: FRG1 promoter luciferase, higher = more signal, called active from +8 up or from −8 down
# [9] = small molecules captured by biotinylated probe aFST – biochemical, small-molecule microarray, fluorescence 635/667, stem cell growth factor project, primary screen (AID 1086); conditions: higher = more signal;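 also: score merges 667 nm fluorescence with signal-to-noise of each printed compound spot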
# [10] = binders of probe aHhip on microarray, primary screen, stem cell growth factor project, biochemical, small-molecule microarray, fluorescence 635/667 (AID 1087); conditions: higher = more signal;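 also: score merges spot fluorescence at 667nm with spot signal to noise ratio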
# [11] = system: PRMT1 (protein arginine N-methyltransferase 1); test: small molecules binding arginine methyltransferase PRMT1 – biochemical, small-molecule microarray, 635 nm fluorescence, primary screen (AID 1088); conditions: higher = more signal;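 also: binding of Prmt1 protein to compounds spotted on small-molecule microarray slides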
# [12] = growth effects on S. cerevisiae YJM789 – YJM789 clinical isolate, OD600, 24 h, basal, primary screen (AID 1089); conditions: higher = more signal, called active from +8 up or from −8 down;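 also: growth of clinical yeast isolate S. cerevisiae YJM 789 seeded 1000 cells per well; test concentration not given here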
# [13] = S. pombe growth modifiers, basal conditions – strain 972, OD600, 24 h, no modulator, primary screen (AID 1090);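 also: basal condition with compound alone and no growth modifier present; test concentration not given here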; conditions: S. pombe 972 growth, higher = more signal, called active from +8 up or from −8 down
# [14] = budding yeast growth modifiers under rapamycin – strain BY4716, OD600, 96 h, primary screen (AID 1091); also: test concentration not given here; conditions: S. cerevisiae BY4716 + rapamycin, higher = more signal, called active from +8 up or from −8 down
# [15] = molecular target: Torsin-1A-interacting protein 2 (Homo sapiens) (UniProt Q8NFQ8); test: small molecules binding lysate-expressed LULL1 – cell lysate, human LULL1 lysate, 635/667 nm fluorescence, primary screen (AID 1092); conditions: small-molecule microarray, hLULL1 lysate binding, 635 nm fluorescence; higher = more signal;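 also: probe is lysate of COS7 cells overexpressing human LULL1; score merges per-feature 667 nm fluorescence with signal-to-noise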
# Chain of Torsin-1A-interacting protein 2 (Homo sapiens) (Q8NFQ8 whole entry, looked up): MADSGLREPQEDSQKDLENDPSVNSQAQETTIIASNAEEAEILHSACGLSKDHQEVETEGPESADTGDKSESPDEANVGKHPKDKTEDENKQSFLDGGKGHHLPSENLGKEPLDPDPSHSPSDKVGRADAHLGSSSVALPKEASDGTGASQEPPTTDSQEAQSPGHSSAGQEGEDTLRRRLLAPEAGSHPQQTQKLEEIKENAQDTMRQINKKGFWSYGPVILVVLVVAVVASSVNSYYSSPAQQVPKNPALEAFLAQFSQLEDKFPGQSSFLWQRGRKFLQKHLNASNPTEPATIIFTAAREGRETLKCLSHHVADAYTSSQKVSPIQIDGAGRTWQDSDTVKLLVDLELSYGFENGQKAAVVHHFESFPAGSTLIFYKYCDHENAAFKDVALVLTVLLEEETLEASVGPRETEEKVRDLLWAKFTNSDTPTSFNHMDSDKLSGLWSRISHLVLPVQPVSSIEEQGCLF
# [16] = optical density change of DRC41 E. coli – strain DRC41, OD650, 24 h, E. coli filamentation project, primary screen (AID 1093);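 also: MC1000 strain lacking acrAB efflux and sulA so SOS filamentation is blocked; test concentration not given here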; conditions: E. coli DRC41 growth, higher = more signal, called active from +8 up or from −8 down
# [17] = probe aLefty2 binding to arrayed compounds – biochemical, biotinylated probe, 635/667 nm fluorescence, primary screen (AID 1094); conditions: small-molecule microarray, higher = more signal;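 also: score merges spot fluorescence near 667 nm with spot signal-to-noise ratio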
# [18] = system: Noggin (protein binding on small-molecule microarray); test: small molecules binding Noggin protein – biochemical, 635/667 nm fluorescence, primary screen (AID 1095); conditions: 635 nm fluorescence, higher = more signal;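 also: score merges 667 nm feature fluorescence with signal to noise over triplicate slides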
# [19] = molecular target: Neurogenic locus notch homolog protein 3 (Homo sapiens) (UniProt Q9UM47); test: small molecules binding NOTCH3 protein – biochemical, 635/667 nm fluorescence, primary screen (AID 1096); conditions: small-molecule microarray, 635 nm fluorescence, higher = more signal
# [20] = probe aEGFR binding to arrayed compounds – biochemical, biotinylated probe, 635/667 nm fluorescence, primary screen (AID 1097); conditions: small-molecule microarray, higher = more signal;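 also: probe is a biotinylated anti-EGFR antibody binding compounds printed on slides; score combines fluorescence near 667 nm and signal to noise of each spot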
SMILES,composite z-score [1],composite z-score [2],composite z-score [3],composite z-score [4],composite z-score [5],composite z-score [6],composite z-score [7],z-score [8],composite z-score [9],composite z-score [10],composite z-score [11],z-score [12],z-score [13],z-score [14],composite z-score [15],z-score [16],composite z-score [17],composite z-score [18],composite z-score [19],composite z-score [20]
CC(C)C(=C=CC[C@H](O)c1ccccc1OCCO)C[C@H](O)COCc1ccccc1,-0.322,-0.0849,-0.136,0.483,-0.284,0.294,0.767,-0.843 (inactive),-0.064,-0.0994,0.251,-0.024 (inactive),-1.26 (inactive),-0.501 (inactive),2.8,-0.0543 (inactive),-0.187,-0.0604,-0.287,-0.13
CCCCN1CC=CC23O[C@@H]4/C=C\CCCOC(=O)C4[C@H]2C(=O)N(C(CO)C(C)C)[C@@H]3C1=O (stereo not given in full),-0.1,0.0253,-0.101,0.728,-0.185,-0.164,1.47,0.723 (inactive),-0.228,-0.236,-0.385,0.383 (inactive),-0.74 (inactive),0.0577 (inactive),0.601,-0.714 (inactive),-0.165,-0.21,-0.754,0.371
CN(C)C(=O)[C@@]1(Cc2ccccc2CN=[N+]=[N-])COC(c2ccc(OCCCO)cc2)=N1,0.695,-0.445,-0.085,-0.0663,0.0696,1.63,1.1,-2.47 (inactive),0.681,-0.134,0.688,-0.352 (inactive),-7.06 (inactive),31.3 (active),2.65,2.21 (inactive),0.0781,-0.543,0.132,-0.152
C=C(CCCC)/C(=C/C[C@H](OC(=O)c1ccncc1)c1cccc(OCCO)c1)c1cnc2ccccc2c1,-0.279,0.824,0.0437,0.595,0.974,1.56,1.04,0.996 (inactive),0.346,-0.0491,1.53,-0.664 (inactive),-0.968 (inactive),8.23 (active),2.52,-0.268 (inactive),-0.121,0.869,1.13,-0.065
C[N+](C)(C)CCCCNC(=O)[C@H]1C[C@H]2C(=O)N[C@@H](Cc3ccccc3)C(=O)N2[C@H]1c1cccc(OCCO)c1,-0.397,1.29,-0.0375,1.21,0.641,1.06,1.36,2.28 (inactive),0.435,0.0373,0.982,-0.0304 (inactive),0.351 (inactive),-1.82 (inactive),1.99,0.0648 (inactive),0.0899,1.88,1.02,0.256
O=C1C[C@]2(c3ccc([N+](=O)[O-])cc3)C(=O)N(C3CC3)c3cc(CO)ccc3[C@H]2N1C1CCCCC1,-0.351,-0.124,-0.164,0.097,-0.0343,-0.123,-0.0608,0.413 (inactive),-0.0927,-0.236,0.788,0.0359 (inactive),0.389 (inactive),-1.04 (inactive),1.2,0.221 (inactive),-0.171,-0.533,-0.105,-0.0656
[N-]=[N+]=NCc1ccccc1[C@@H]1OC(c2ccc(OCCCO)cc2)=N[C@]1(Cc1ccccc1N=[N+]=[N-])C(=O)O,0.535,0.326,0.294,1.14,1.55,1.89,1.3,1.22 (inactive),1.28,0.455,1.48,-0.282 (inactive),-1.64 (inactive),-0.794 (inactive),3.13,-0.0956 (inactive),0.515,-0.0626,1.11,0.439
CC(C)C(=C=CC[C@H](O)c1ccccc1OCCO)C[C@H](O)c1cc(Cl)cc(Cl)c1O,-0.435,0.807,-0.0266,0.742,0.648,1.6,0.889,-0.926 (inactive),0.454,0.0505,1.55,-0.088 (inactive),-2.34 (inactive),-0.16 (inactive),2.71,-0.0708 (inactive),-0.226,0.811,1.03,0.0284
CC(C)c1nc2cc(Br)ccc2c(=O)o1,-0.404,0.109,0.0013,0.58,1.39,1.21,0.565,0.604 (inactive),0.689,-0.146,-0.0152,-0.0363 (inactive),0.347 (inactive),-0.26 (inactive),2.97,0.501 (inactive),-0.0823,0.0534,0.567,-0.0535
CN(C)CCCCNC(=O)[C@H]1C[C@H]2C(=O)NCC(=O)N2[C@H]1c1ccc(O)cc1,-0.772,-1.42,-0.273,-0.814,-0.929,0.68,1.07,5.11 (inactive),0.0525,-0.407,0.784,0.873 (inactive),0.981 (inactive),0.144 (inactive),1.21,0.187 (inactive),-0.189,0.15,0.408,-0.139
CC(=O)c1ccc(C(O)C2C=CC3C(=O)N(c4ccccc4)C(=O)C3N2Nc2ccc(C(C)C)cc2)cc1 (stereo not given),0.305,-0.152,-0.0226,0.897,1.37,1.55,1.09,0.59 (inactive),1.51,-0.106,1.08,1.24 (inactive),1.55 (inactive),-0.0304 (inactive),2.24,-0.541 (inactive),0.136,0.101,1.07,0.187
O=C1O[C@H](Cc2ccccc2)[C@@H]2[C@H]3C=CCCC=C3CN2[C@H]1Cc1ccc(O)cc1,-0.117,-0.0933,-0.0692,-0.026,-0.562,-0.465,0.0706,0.0201 (inactive),0.142,0.0976,-1.14,-0.055 (inactive),-1.54 (inactive),-0.621 (inactive),-0.145,0.222 (inactive),-0.0591,-0.0371,-0.268,-0.0958
COCCOC(=O)N1C(=O)[C@@]2(c3ccccc31)[C@H](C(=O)N1CCN(c3ncccn3)CC1)[C@H]1C(=O)O[C@H](c3ccccc3)[C@H](c3ccccc3)N1[C@@H]2c1ccccc1OCCO,-0.287,0.514,0.168,0.7,0.827,0.111,1.13,-1.12 (inactive),0.244,-0.0919,1.49,1.13 (inactive),0.185 (inactive),7.39 (inactive),2.61,1.97 (inactive),-0.0366,1.18,1.07,-0.067
C=CCNC(=O)[C@H]1[C@@H]2C(=O)O[C@@H](c3ccccc3)[C@@H](c3ccccc3)N2[C@@H](c2ccc(OCCO)cc2)[C@]12C(=O)Nc1ccccc12,-0.0085,0.586,0.083,0.331,-0.353,1.65,1.13,-2.89 (inactive),-0.189,-0.613,1.18,1.24 (inactive),0.259 (inactive),2.84 (inactive),3.36,1.35 (inactive),-0.0785,0.167,0.457,-0.194
Cc1ccc(S[C@]2(C(=O)NCC(F)(F)F)CC(=O)N(Cc3ccccc3C(F)(F)F)[C@@H]2c2ccc(CO)cc2)cc1,0.953,-0.0728,-0.1,-0.0379,-1.14,-0.401,0.573,-1.82 (inactive),-0.606,-0.191,0.895,-0.837 (inactive),0.0848 (inactive),-0.203 (inactive),1.67,-0.254 (inactive),0.145,-0.872,-0.462,-0.0416
C=C(COC)C(=O)CC[C@@H](OC(=O)c1ccccc1-c1ccccc1C(=O)O)c1ccc(OCCO)cc1,-0.209,0.487,-0.132,-0.252,-0.638,-0.335,0.685,2.6 (inactive),-0.0463,-0.0994,1.39,-0.656 (inactive),-0.943 (inactive),-0.856 (inactive),0.886,0.315 (inactive),-0.0341,1.26,0.505,-0.139
COC(=O)C(CC#Cc1ccc2c(c1)[C@]1(C(=O)N2)[C@H](c2ccc(OCCO)cc2)N2[C@H](c3ccccc3)[C@H](c3ccccc3)OC(=O)[C@H]2[C@@H]1C(=O)N1CCCCCCC1)C(=O)OC,3.41,1.91,0.826,1.21,1.14,1.93,1.27,-0.378 (inactive),3.21,1.45,1.54,1.37 (inactive),0.736 (inactive),2.56 (inactive),3.95,-0.611 (inactive),1.54,1.84,1.03,1.17
CCCCCC1=C2CNC(CC(C)C)(C(=O)OC)C=C2C(C)C1=O (stereo not given),1.08,-0.176,0.185,0.0051,0.122,1.01,0.568,0.51 (inactive),0.404,3.31,1.51,0.298 (inactive),0.421 (inactive),0.22 (inactive),2.87,-0.415 (inactive),0.0887,-0.272,0.225,-0.126
CN(C)CCCCNC(=O)[C@H]1C[C@H]2C(=O)N3CCC[C@H]3C(=O)N2[C@H]1c1cccc(OCCO)c1,0.429,0.76,-0.0386,0.0348,-0.182,1.94,1.28,3.81 (inactive),0.081,0.565,1.1,0.752 (inactive),1.68 (inactive),0.751 (inactive),3.09,-0.101 (inactive),0.0164,0.866,0.476,-0.0968
C=CCC(OC(C)=O)[C@@H]1[C@@H](N(Cc2cc3ccccc3o2)C(=O)Cc2ccc(OC)cc2)c2cc(OCCCO)ccc2N1C(=O)c1ccc2ccccc2n1 (stereo not given in full),-0.0558,-0.24,0.0372,0.176,0.0554,-0.251,-0.0159,0.544 (inactive),0.271,0.12,0.404,-0.256 (inactive),-0.844 (inactive),0.292 (inactive),0.295,1.03 (inactive),0.0478,0.356,0.0707,0.0453
